This is part of a sample that, as a whole, favours compounds with a hit. Of some 79,000 tested, about 15% had one in any assay. Activity calls are given as the source filed them. Rule as the data show it: active = growth inhibition above about 70%; inactive = the rest.
Experiments:
[1] = NCI Yeast Anticancer Drug Screen. Data for the rad52 strain (AID 147);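 also: 0% = growth of vehicle-treated control cultures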; conditions: S. cerevisiae rad52 mutant growth inhibition, active compounds read high
In short: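 The repair-mutant yeast strain was incubated with compounds, then growth was read and inhibition derived relative to vehicle.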

[2] = NCI Yeast Anticancer Drug Screen. Data for the wt1 strain (AID 149);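 also: 0% = growth of vehicle-treated wt1 cultures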; conditions: S. cerevisiae wt1 strain (SPY 50644) growth inhibition, active compounds read high
In short: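 Using yeast strain wt1, compound-induced growth inhibition was determined against vehicle-treated cultures.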

[3] = NCI Yeast Anticancer Drug Screen. Data for the rad50EPP+ strain (AID 151);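 also: 0% = growth of vehicle-treated control cultures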; conditions: S. cerevisiae rad50 mutant strain, active compounds read high
In short: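 Vehicle-normalised growth inhibition; rad50EPP+ yeast strain, altered in DNA damage repair, compound-treated.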

[4] = NCI Yeast Anticancer Drug Screen. Data for the mgt1 strain (AID 153); conditions: S. cerevisiae mgt1 mutant growth inhibition, active compounds read high
In short: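 Vehicle-normalized growth inhibition is determined in mgt1 yeast, a strain selected for a defined alteration in DNA repair or cell cycle control.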

[5] = NCI Yeast Anticancer Drug Screen. Data for the rad50 strain (AID 155);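 also: 0% = growth of vehicle-only cultures of the same strain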; conditions: S. cerevisiae rad50 strain growth inhibition, active compounds read high
In short: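 Relative growth inhibition (compound vs vehicle) was measured in yeast with a defined repair-gene alteration.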

[6] = NCI Yeast Anticancer Drug Screen. Data for the mec2-1 strain (AID 157); conditions: S. cerevisiae mec2-1 strain, active compounds read high
In short: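 Mutant yeast (mec2-1) grown with compound; growth inhibition relative to vehicle control reported.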

[7] = NCI Yeast Anticancer Drug Screen. Data for the rad14 strain (AID 159);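 also: 0% = growth of vehicle-treated control cultures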; conditions: S. cerevisiae rad14 strain growth inhibition, active compounds read high
In short: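 Screen for anticancer potential: a yeast strain altered in DNA damage repair is grown with compound, and reduced growth is quantified against vehicle controls.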

[8] = NCI Yeast Anticancer Drug Screen. Data for the sgs1 mgt1 strain (AID 161);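 also: 0% = growth of cultures given vehicle only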; conditions: S. cerevisiae sgs1 mgt1 strain, active compounds read high
In short: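 Growth of a repair-deficient yeast mutant was monitored after compound treatment and expressed as inhibition relative to vehicle-treated cultures.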

[9] = NCI Yeast Anticancer Drug Screen. Data for the CLN2oe strain (AID 163);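 also: 0% = growth of vehicle-only control cultures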; conditions: S. cerevisiae CLN2oe strain, active compounds read high
In short: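 Compounds are applied to yeast harbouring a defined cell-cycle control change; reduced growth compared with vehicle-treated controls gives the value.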

[10] = NCI Yeast Anticancer Drug Screen. Data for the cln2 rad14 strain (AID 165);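 also: 0% = growth equal to vehicle treated cultures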; conditions: S. cerevisiae cln2 rad14 strain, active compounds read high
In short: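 Readout is yeast growth inhibition versus vehicle-treated controls, using a strain with cln2 and rad14 alterations exposed to compound.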

[11] = NCI Yeast Anticancer Drug Screen. Data for the bub3 strain (AID 167); conditions: S. cerevisiae bub3 mutant strain, active compounds read high
In short: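 Screening used yeast with an engineered genetic alteration affecting cell cycle control. Compound-exposed cultures were compared with vehicle cultures, and reduced growth was taken as inhibition.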

[12] = NCI Yeast Anticancer Drug Screen. Data for the wt2 strain (AID 169);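 also: 0% = growth of vehicle-treated yeast cultures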; conditions: S. cerevisiae wt2 strain growth inhibition, active compounds read high
In short: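 Against vehicle-treated controls, the growth of yeast exposed to each compound was compared, and the inhibition was recorded.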

[13] = NCI Yeast Anticancer Drug Screen. Data for the mlh1 strain (AID 171);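 also: 0% = growth of vehicle-treated control cultures of the same strain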; conditions: S. cerevisiae mlh1 strain growth inhibition, active compounds read high
In short: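 Measured: yeast growth. Reference: vehicle-treated controls. Organism: strain with a defined alteration affecting DNA damage repair or cell cycle control, treated with compound.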

[14] = NCI Yeast Anticancer Drug Screen. Data for the sgs1 strain (AID 173);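 also: 0% = growth of vehicle-only control cultures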; conditions: S. cerevisiae sgs1 mutant, active compounds read high
In short: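 Each compound was added to cultures of the altered yeast strain. Growth was recorded, and inhibition was derived by comparison with vehicle controls.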

[15] = NCI Yeast Anticancer Drug Screen. Data for the mlh1 rad18 strain (AID 175); conditions: S. cerevisiae mlh1 rad18 strain growth inhibition, active compounds read high
In short: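 Genetically defined yeast (DNA repair-deficient) exposed to compounds; growth inhibition determined relative to vehicle.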

[16] = at 5.0 µM (retest, dose inferred, filed as 0.5)
[17] = at 50.0 µM (retest, dose inferred, filed as 5.0)

Measured: growth inhibition

CCN(CC)CCNc1ccc2nc(C)n3c4ccc(O)cc4c(=O)c1c23
active: [1]; at 3.7 µM 74% | [1]; at 11.0 µM 89% | [1]; at 33.0 µM 91% | [1]; at 100.0 µM 93% | [5]; at 3.7 µM 73% | [5]; [16] 91% | [5]; at 11.0 µM 84% | [5]; at 33.0 µM 91% | [5]; [17] 91% | [5]; at 100.0 µM 92% | [15]; at 50.0 µM 78.4%
inactive: [1]; at 1.2 µM 40% | [2]; at 1.2 µM -2% | [2]; at 3.7 µM -4% | [2]; at 11.0 µM -2% | [2]; at 33.0 µM 0% | [2]; at 100.0 µM 2% | [3]; at 1.2 µM 5% | [3]; at 3.7 µM 15% | [3]; at 11.0 µM 24% | [3]; at 33.0 µM 38% | [3]; at 100.0 µM 39% | [4]; at 1.2 µM 3% | [4]; at 3.7 µM 0% | [4]; at 11.0 µM 3% | [4]; at 33.0 µM 1% | [4]; at 100.0 µM 2% | [5]; at 1.2 µM 42% | [5]; at 50.0 µM -0.45% | [6]; at 1.2 µM -1% | [6]; at 3.7 µM 10% | [6]; [16] 15% | [6]; at 11.0 µM 3% | [6]; at 33.0 µM 14% | [6]; [17] 15% | [6]; at 50.0 µM 26.9% | [6]; at 100.0 µM 28% | [7]; at 1.2 µM -1% | [7]; at 3.7 µM 2% | [7]; at 11.0 µM 3% | [7]; at 33.0 µM 8% | [7]; at 100.0 µM 13% | [8]; [16] 18% | [8]; [17] 18% | [8]; at 50.0 µM 0.15% | [9]; at 1.2 µM -1% | [9]; at 3.7 µM 2% | [9]; at 11.0 µM -1% | [9]; at 33.0 µM 3% | [9]; at 100.0 µM -2% | [10]; [16] 28% | [10]; [17] 28% | [10]; at 50.0 µM 18.6% | [11]; at 1.2 µM -3% | [11]; at 3.7 µM -19% | [11]; [16] 39% | [11]; at 11.0 µM -1% | [11]; at 33.0 µM -5% | [11]; [17] 39% | [11]; at 50.0 µM -3.85% | [11]; at 100.0 µM 3% | [12]; at 1.2 µM 0% | [12]; at 3.7 µM 1% | [12]; at 11.0 µM 0% | [12]; at 33.0 µM 1% | [12]; at 100.0 µM 5% | [13]; at 1.2 µM 2% | [13]; at 3.7 µM 3% | [13]; at 11.0 µM -6% | [13]; at 33.0 µM 2% | [13]; at 100.0 µM 22% | [14]; at 1.2 µM 0% | [14]; at 3.7 µM -1% | [14]; at 11.0 µM 1% | [14]; at 33.0 µM 4% | [14]; at 100.0 µM 5% | [15]; [16] 6% | [15]; [17] 6%

C=CC(C)(C)N1C(=O)C(C(C)=O)=C(O)C1Cc1c[nH]c2ccccc12 (stereo unspecified)
active: [1]; at 100.0 µM 87% | [2]; at 100.0 µM 71% | [4]; at 100.0 µM 95% | [5]; at 100.0 µM 78% | [6]; at 100.0 µM 88% | [7]; at 100.0 µM 95% | [8]; [17] 73% | [9]; at 100.0 µM 83% | [11]; at 100.0 µM 84% | [12]; at 100.0 µM 92% | [14]; at 100.0 µM 90% | [15]; [17] 86%
inactive: [1]; at 1.2 µM -1% | [1]; at 3.7 µM -4% | [1]; at 11.0 µM -2% | [1]; at 33.0 µM 19% | [2]; at 1.2 µM 1% | [2]; at 3.7 µM 5% | [2]; at 11.0 µM 3% | [2]; at 33.0 µM 20% | [3]; at 1.2 µM -1% | [3]; at 3.7 µM 1% | [3]; at 11.0 µM -4% | [3]; at 33.0 µM -9% | [3]; at 100.0 µM -15% | [4]; at 1.2 µM -2% | [4]; at 3.7 µM -4% | [4]; at 11.0 µM -1% | [4]; at 33.0 µM 16% | [5]; at 1.2 µM -2% | [5]; at 3.7 µM -2% | [5]; [16] 0% | [5]; at 11.0 µM -2% | [5]; at 33.0 µM 10% | [5]; [17] 48% | [5]; at 50.0 µM 28.6% | [6]; at 1.2 µM 0% | [6]; at 3.7 µM 1% | [6]; [16] -18% | [6]; at 11.0 µM 7% | [6]; at 33.0 µM 21% | [6]; [17] -8% | [6]; at 50.0 µM 58.7% | [7]; at 1.2 µM -3% | [7]; at 3.7 µM -3% | [7]; at 11.0 µM -1% | [7]; at 33.0 µM 21% | [8]; [16] 18% | [8]; at 50.0 µM 52.8% | [9]; at 1.2 µM -5% | [9]; at 3.7 µM -12% | [9]; at 11.0 µM -9% | [9]; at 33.0 µM 16% | [10]; [16] -4% | [10]; [17] 21% | [10]; at 50.0 µM 32.8% | [11]; at 1.2 µM -3% | [11]; at 3.7 µM -2% | [11]; [16] -11% | [11]; at 11.0 µM 0% | [11]; at 33.0 µM 15% | [11]; [17] 55% | [11]; at 50.0 µM 46.8% | [12]; at 1.2 µM -1% | [12]; at 3.7 µM -1% | [12]; at 11.0 µM -1% | [12]; at 33.0 µM 16% | [13]; at 1.2 µM -6% | [13]; at 3.7 µM 0% | [13]; at 11.0 µM 0% | [13]; at 33.0 µM 14% | [13]; at 100.0 µM 66% | [14]; at 1.2 µM 0% | [14]; at 3.7 µM 0% | [14]; at 11.0 µM 2% | [14]; at 33.0 µM 17% | [15]; [16] 55% | [15]; at 50.0 µM 68.5%
